# PubChem BioAssay (EPA / NIEHS)
# Active and inactive are the calls of the source. The calls were made as follows: active = hit-call score of the fitted dose curve at least 0.9, where 1 is the maximum; inactive = score below 0.9.
# Experiment: ATG_EGR_CIS: Attagene CIS-FACTORIAL HepG2 Assay for human Early Growth Response 1 (EGR1) (AID 2282938)
# Details: HepG2 Attagene CIS-FACTORIAL EGR reporter mRNA; actives raise or lower the signal
# Outline: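 Cell-based multiplex transcription assay: HepG2 carrying transfected cis-element reporter units, 24 h chemical treatment. Fluorescence from capillary electrophoresis of RT-PCR products gives mRNA levels; fitting is bidirectional relative to DMSO.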
SMILES,outcome,AC50
O=C(O)CC(O)C(=O)O (stereo not drawn),inactive,
CC(C)=CCCC(C)=CC=O,,100 µM (active)
C=CC(=C)CCC=C(C)C,inactive,
CC[C@H]1OC(=O)[C@H](C)[C@@H](O[C@H]2C[C@@](C)(OC)[C@@H](O)[C@H](C)O2)[C@H](C)[C@@H](O[C@@H]2O[C@H](C)C[C@H](N(C)C)[C@H]2O)[C@](C)(O)C[C@@H](C)C(=O)[C@H](C)[C@@H](O)[C@]1(C)O,inactive,
O=C1CCC(N2C(=O)c3ccccc3C2=O)C(=O)N1 (stereo not drawn),inactive,
C[C@](N)(Cc1ccc(O)c(O)c1)C(=O)O,inactive,
Nc1cccc(N)c1,inactive,
Cn1c(=O)c2c(ncn2C)n(C)c1=O,inactive,
Nc1nc2ncc(CNc3ccc(C(=O)N[C@@H](CCC(=O)O)C(=O)O)cc3)nc2c(=O)[nH]1,inactive,
CC(=O)OCCC(C)C,inactive,
O=P(OC(CCl)CCl)(OC(CCl)CCl)OC(CCl)CCl,,63.5 µM (active)
CCCC(=O)OCC,inactive,
COc1cccc(-c2ccc(/C=C\CN3CCCCCC3)cc2Cl)c1,inactive,
O=C(OC[C@H]1O[C@@H](OC(=O)c2cc(O)c(O)c(OC(=O)c3cc(O)c(O)c(O)c3)c2)[C@H](OC(=O)c2cc(O)c(O)c(OC(=O)c3cc(O)c(O)c(O)c3)c2)[C@@H](OC(=O)c2cc(O)c(O)c(OC(=O)c3cc(O)c(O)c(O)c3)c2)[C@@H]1OC(=O)c1cc(O)c(O)c(OC(=O)c2cc(O)c(O)c(O)c2)c1)c1cc(O)c(O)c(OC(=O)c2cc(O)c(O)c(O)c2)c1,inactive,
CCOCCOCCOCCO,inactive,
O=C(O)c1cccc(N(Cc2cccnc2)c2ccc(OC(F)F)c(OC(F)F)c2)c1,inactive,
Cn1c(=O)cc(Oc2ccc(F)cc2F)c2cnc(NCC(C)(C)O)nc21,inactive,
CC(C)CC(C)(O)C#CC(C)(O)CC(C)C (stereo not drawn),inactive,
CC(C)=CCC/C(C)=C\CO,inactive,
Cc1ccc(S(=O)(=O)O)cc1C,inactive,
CC(=O)c1ccc2c(c1)[C@H](NC(=O)c1ccc(F)cc1)[C@@H](O)C(C)(C)O2,inactive,
C=CCCCCCCCCC(=O)O,inactive,
O=C(O)c1cccc(Oc2ccccc2)c1,inactive,
C1N2CN3CN1CN(C2)C3,inactive,
CC1=CC(=O)CC(C)(C)C1,inactive,
CNS(=O)(=O)c1cc(C(=O)N2CCC(CCN3C4CCC3CC(n3c(C)nc5ccccc53)C4)(c3cccc(F)c3)CC2)c(Cl)cc1F (stereo not drawn),inactive,
O=C(O)CCN(C1(C(=O)NO)CCCC1)S(=O)(=O)c1ccc(Oc2ccc(F)cc2)cc1,inactive,
On1ccccc1=S,inactive,
CCn1nc(Cc2ccccc2)cc1C1CCN(C[C@H]2C[C@H](N(C)[C@@H](C(=O)O)C(C)C)C[C@@H]2c2cccc(F)c2)CC1,,155 µM (active)

# Experiment: ATG_M_19_CIS: Attagene CIS-FACTORIAL HepG2 Assay for M19 Transcription Factor (Internal Marker) (AID 2282939)
# Details: HepG2 Attagene CIS-FACTORIAL M19 internal marker reporter; actives raise or lower the signal
# Outline: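 HepG2, MRTU transient transfection, 24 h dosing. Total RNA → RT-PCR → 6-FAM primer extension → HpaI digest → CE fluorescence. Bidirectional curve fit, DMSO negative control.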
row,SMILES,outcome
1,O=C(O)CC(O)C(=O)O (stereo not drawn),inactive
2,CC[C@H]1OC(=O)[C@H](C)[C@@H](O[C@H]2C[C@@](C)(OC)[C@@H](O)[C@H](C)O2)[C@H](C)[C@@H](O[C@@H]2O[C@H](C)C[C@H](N(C)C)[C@H]2O)[C@](C)(O)C[C@@H](C)C(=O)[C@H](C)[C@@H](O)[C@]1(C)O,inactive
3,O=C1CCC(N2C(=O)c3ccccc3C2=O)C(=O)N1 (stereo not drawn),inactive
4,C[C@](N)(Cc1ccc(O)c(O)c1)C(=O)O,inactive
5,Nc1cccc(N)c1,inactive
6,Cn1c(=O)c2c(ncn2C)n(C)c1=O,inactive
7,Nc1nc2ncc(CNc3ccc(C(=O)N[C@@H](CCC(=O)O)C(=O)O)cc3)nc2c(=O)[nH]1,inactive
8,CC(=O)OCCC(C)C,inactive
9,O=C(OC[C@H]1O[C@@H](OC(=O)c2cc(O)c(O)c(OC(=O)c3cc(O)c(O)c(O)c3)c2)[C@H](OC(=O)c2cc(O)c(O)c(OC(=O)c3cc(O)c(O)c(O)c3)c2)[C@@H](OC(=O)c2cc(O)c(O)c(OC(=O)c3cc(O)c(O)c(O)c3)c2)[C@@H]1OC(=O)c1cc(O)c(O)c(OC(=O)c2cc(O)c(O)c(O)c2)c1)c1cc(O)c(O)c(OC(=O)c2cc(O)c(O)c(O)c2)c1,inactive
10,CCOCCOCCOCCO,inactive
11,O=C(O)c1cccc(N(Cc2cccnc2)c2ccc(OC(F)F)c(OC(F)F)c2)c1,inactive
12,CC(C)CC(C)(O)C#CC(C)(O)CC(C)C (stereo not drawn),inactive
13,CC(C)=CCC/C(C)=C\CO,inactive
14,CC(=O)c1ccc2c(c1)[C@H](NC(=O)c1ccc(F)cc1)[C@@H](O)C(C)(C)O2,inactive
15,C1N2CN3CN1CN(C2)C3,inactive
16,CC1=CC(=O)CC(C)(C)C1,inactive
17,CNS(=O)(=O)c1cc(C(=O)N2CCC(CCN3C4CCC3CC(n3c(C)nc5ccccc53)C4)(c3cccc(F)c3)CC2)c(Cl)cc1F (stereo not drawn),inactive
18,O=C(O)CCN(C1(C(=O)NO)CCCC1)S(=O)(=O)c1ccc(Oc2ccc(F)cc2)cc1,inactive
19,On1ccccc1=S,inactive

# Experiment: ATG_ERE_CIS: Attagene CIS-FACTORIAL HepG2 Assay for Estrogen Response Element (ERE) (AID 2282940)
# Details: HepG2 ERE cis-reporter, Attagene RNA transcript; actives raise or lower the signal
# Outline: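 After a 24 h chemical treatment, RNA from reporter-transfected HepG2 cells is reverse-transcribed, PCR-amplified and fluorescently labelled. Fragments separated by capillary electrophoresis give reporter signal; DMSO serves as negative control.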
SMILES,AC50,outcome
CC(C)=CCCC(C)=CC=O,100 µM (active),
C=CC(=C)CCC=C(C)C,,inactive
O=P(OC(CCl)CCl)(OC(CCl)CCl)OC(CCl)CCl,,inactive
CCCC(=O)OCC,,inactive
COc1cccc(-c2ccc(/C=C\CN3CCCCCC3)cc2Cl)c1,,inactive
Cn1c(=O)cc(Oc2ccc(F)cc2F)c2cnc(NCC(C)(C)O)nc21,,inactive
Cc1ccc(S(=O)(=O)O)cc1C,,inactive
C=CCCCCCCCCC(=O)O,,inactive
O=C(O)c1cccc(Oc2ccccc2)c1,,inactive
CCn1nc(Cc2ccccc2)cc1C1CCN(C[C@H]2C[C@H](N(C)[C@@H](C(=O)O)C(C)C)C[C@@H]2c2cccc(F)c2)CC1,5.55 µM (active),
